Screen size: about 1,400 compounds; about 1,000 (71%) were called active. So high a share suggests a set chosen from earlier hits. Only a sample is shown. Measured potencies and affinities stand elsewhere. Values without a mark were called inactive. How the calls were made is not given here.
assay: inhibitors of HIV Env-driven cell fusion, dose response, cherry-pick (AID 652057); conditions: HeLa-JRFL Env/CEM21 cell fusion, luciferase; series mostly up to 35 µM; activity change, negative = inhibition: at the top concentration

In order of falling “activity change, negative = inhibition” value:
1. CNC[C@H]1Oc2c(NC(=O)Nc3cccc4ccccc34)cccc2C(=O)N([C@H](C)CO)C[C@H]1C  91.9%
2. CCN1CCN(S(=O)(=O)c2ccc(Cl)c(C(=O)Nc3ccccc3N3CCCC3)c2)CC1  75.7%
3. CCNC1CCC(Nc2ccnc3cc(Cl)ccc23)CC1 (stereo not drawn)  60.5%
4. CC(=O)Nc1ccc(C(=O)OCC(=O)NC(=O)NCc2ccccc2)cc1  52.2%
5. COCC(=O)Nc1ccc2c(c1)C(=O)N(C)[C@H]1CC[C@H](CC(=O)NC3CCCC3)O[C@H]1CO2  36.4%
6. CN1C(=O)c2cc(NC(=O)NC3CCCC3)ccc2OC[C@@H]2O[C@H](CC(=O)NC3CCC3)CC[C@@H]21  25.5%
7. Cc1ccc(S(=O)(=O)N(C)C[C@@H]2Oc3ccc(NS(=O)(=O)c4ccc(Cl)cc4)cc3C(=O)N([C@@H](C)CO)C[C@H]2C)cc1  24.5%
8. CCCCn1c(CN(C)Cc2ccccc2)nc2c1c(=O)n(C)c(=O)n2C  22.1%
9. COc1cc(-c2cc(OC)c(O)c(OC)c2)cc(OC)c1O  19.2%
10. CCNC(=O)Nc1ccc2c(c1)C(=O)N(C)[C@@H]1CC[C@@H](CC(=O)NCC3CCCCC3)O[C@@H]1CO2  17.7%
11. COc1ccc(CCCC(=O)NCCc2ccccc2)c(C)c1  17.4%
12. CC(=O)OC1c2ccccc2C(=O)N1c1ccccc1C (stereo not drawn)  16.1%
13. O=C(Nc1ccc(F)cc1)Nc1ccc2c(c1)[C@@H]1C[C@H](CC(=O)N3CCCCC3)O[C@H](CO)[C@@H]1O2  14%
14. Cc1nc2sc(C(c3ccco3)N3CCC(Cc4ccccc4)CC3)c(O)n2n1 (stereo not drawn)  11.1%
15. CCNC(=O)C[C@H]1CC[C@@H]2[C@@H](COc3ccc(NC(=O)Cc4cccs4)cc3C(=O)N2C)O1  11.1%
16. CC(C)CN(C(=O)c1ccc(S(=O)(=O)N2CCCCC2)cc1)C1CCS(=O)(=O)C1 (stereo not drawn)  9.98%
17. CC(C)NC(=O)N(C)C[C@@H]1Oc2ccc(NC(=O)C3CC3)cc2CC(=O)N([C@H](C)CO)C[C@H]1C  7.6%
18. C#CCn1c(=O)c2c(ncn2C)n(C)c1=O  7.39%
19. Cc1ccc(S(=O)(=O)Nc2ccc3c(c2)C(=O)N([C@H](C)CO)C[C@@H](C)[C@H](CN(C)S(=O)(=O)c2ccc(F)cc2)O3)cc1  5.5%
20. O=C(Nc1ccc(CN2CCOCC2)cc1)c1ccc(-c2cccc(Cl)c2)o1  5.42%
21. CCC(=O)N(C)C(c1ccccc1Cl)c1nnnn1-c1c(C)cccc1C (stereo not drawn)  4.37%
22. Cc1ccc(-n2nnnc2SCn2nnc3ccccc3c2=O)c(C)c1  3.87%
23. CNC[C@@H]1Oc2c(N)cccc2C(=O)N([C@@H](C)CO)C[C@@H]1C  3.77%
24. CCNC(=O)C[C@@H]1CC[C@@H]2[C@@H](COc3ccc(NC(=O)Cc4cccs4)cc3C(=O)N2C)O1  3.59%
25. O=C(C[C@@H]1C=C[C@@H](NC(=O)c2ccccc2)[C@H](CO)O1)NCc1ccc(Oc2ccccc2)cc1  0.586%
26. COCc1[nH]nc2c1C(c1ccc(F)cc1)N(Cc1ccccc1)C2=O (stereo not drawn)  -0.755%
27. COc1ccccc1CN(C)C(=O)CN1CCN(C(=O)c2cccs2)CC1  -2.17%
28. C[C@H]1CN([C@@H](C)CO)C(=O)c2cccc(NC(=O)Nc3ccc(C(F)(F)F)cc3)c2O[C@H]1CN(C)S(=O)(=O)c1ccccc1  -3.18%
29. CCNc1ncnc2c1cnn2C1CCCO1 (stereo not drawn)  -3.45%
30. CNc1nc2c(c(=O)n(C)c(=O)n2C)n1Cc1ccccc1  -3.85%
31. O=C(c1ccc(S(=O)(=O)Nc2ccc(F)cc2)cc1)N1CCN(C(=O)c2ccco2)CC1  -4.91%
32. C[C@H](CO)N1C[C@H](C)[C@@H](CN(C)S(=O)(=O)c2ccc(F)cc2)Oc2ccc(NS(=O)(=O)c3cn(C)cn3)cc2CC1=O  -5.55%
33. C[C@@H]1CN([C@@H](C)CO)C(=O)c2cc(C3=CCCC3)cnc2O[C@@H]1CN(C)Cc1ccc(C(=O)O)cc1  -5.8%
34. COc1ccccc1-c1c(-c2ccc(O)cc2O)n[nH]c1C(F)(F)F  -6.28%
35. C=CCNc1nc2c(c(=O)n(C)c(=O)n2C)n1CCCCCC  -6.3%
36. COc1ccc(NS(=O)(=O)c2cccc(C(=O)NNC(=O)CNC(=O)c3ccc(C)cc3)c2)cc1  -10.4%
37. COC(=O)C[C@H]1C=C[C@H](NC(=O)c2ccccn2)[C@@H](CO)O1  -11.4%
38. COc1ccc(OC)c(NC(=O)COc2ccc3c(c2)CCC3)c1  -12.7%
39. c1ccc(CSc2nnc([C@@H]3CCCN3)o2)cc1  -13.3%
40. CC(C)NC(=O)N(C)C[C@@H]1Oc2ccc(NC(=O)C3CC3)cc2CC(=O)N([C@@H](C)CO)C[C@@H]1C  -13.9%
41. COc1ccc(C(O)c2nc3ccccc3n2C)cc1OC (stereo not drawn)  -14.2%
42. c1coc(CNc2c3c(nc4ccccc24)CCC3)c1  -14.9%
43. CCCCCn1c(C(C)NC(=O)CCC)nc2ccccc21 (stereo not drawn)  -14.9%
44. CCOc1ccccc1CNc1ncnc2ccc(-c3c(C)noc3C)cc12  -15.5%
45. Cc1cc(C)nc(/N=C(\N)Nc2ccc(CC(=O)OC(C)C)cc2)n1  -17.8%
46. Cc1nn(C)cc1NC(=O)C[C@H]1CC[C@@H]2[C@@H](COc3ccc(NC(=O)C4CCC4)cc3C(=O)N2C)O1  -19.4%
47. Cc1cc(C(=O)NC2CCCc3c2cnn3-c2ccc(C(C)(C)C)cc2)nn1C (stereo not drawn)  -25.5%
48. Cc1cc(C)c(CN2CCN(C(=O)Cn3cnc4c(NCc5ccccc5)ncnc43)CC2)c(C)c1  -26.3%
49. O=C(c1cc(COc2cccc(C(F)(F)F)c2)on1)N1CCC(c2ccncc2)CC1  -27.1%
50. N#Cc1c(NCc2ccccc2)ccnc1NCc1cccnc1  -29.1%
51. Cc1sc2ncnc(N3CCN(S(=O)(=O)c4ccc(Br)cc4)CC3)c2c1C  -29.8%
52. Cc1cc(Oc2ccc(C#N)cc2)nc(NCc2ccccc2)n1  -29.9%
53. Cc1nc2ccccc2n1CC(=O)NCc1ccccc1  -34.9%
54. Nc1ccc(O)cc1C(=O)OCC(=O)c1ccc(C2CCCCC2)cc1  -35.9%
55. c1ccc2c(c1)OCC(CNc1ncnc3nc[nH]c13)O2 (stereo not drawn)  -65.2%
56. C[C@@H]1CN([C@@H](C)CO)S(=O)(=O)c2ccc(-c3ccc(F)cc3)cc2O[C@H]1CN(C)C(=O)C1CCCCC1  -71.4%

With `COc1ccc(/C(C)=N/NC(=O)c2cccc(S(=O)(=O)N3CCCC3)c2)c(O)c1` the activity change, negative = inhibition was -20.9% [at 8 µM].

For `CCCCCCCCCCOC(=O)Cn1c(COc2ccccc2OC)[n+](C)c2ccccc21`, the “activity change, negative = inhibition” value was 77.7% [at 16 µM].

Reference: PubChem BioAssay AID652057 (Broad Institute, 2013)
